Potency data for 40 compounds are collected here from PubChem BioAssay (Tox21).

SMILES strings stand for the structures. Records with an inconclusive call do not appear. Entries that show only a call come without a potency. The source made the active and inactive calls. Calls come from the whole dose curve; as a rule, active = well fitted cell-killing curve with a large enough effect in the repeat runs; inconclusive = weak or mixed curves, or effect the other way; inactive = flat fitted curve, though single readings scatter.

The assay can be described thus: qHTS RealTime-Glo MT Cell Viability Assay in HEK293 cells - 0 hour (AID 1224880). Note: top concentration of the series differs between compounds; nearly all actives have a fitted effect of over 45% in size. The conditions noted are these: RealTime-Glo luminescence; series mostly up to 76.8 µM. The source says: U.S. Tox21 Program National Center for Advancing Translational Sciences [NCATS] NIH Chemical Genomics Center [NCGC] U.S. Environmental Protection Agency [EPA] National Institutes of Environmental Health Sciences [NIEHS] National Toxicology Program [NTP] U.S. Food and Drug Administration [FDA] Tox21 Assay Overview: Measure of cell viability is critical in the cell-base assay. Analysis of cell viability is necessary for the characterization of cell responses to cytotoxic drugs and environmental stress. A RealTime-Glo MT Cell Viability Assay to monitor cell viability in real time of continues cell culture during 40 hours of compound treatment was used to screen Tox21 10K library compounds in Hek293 cells. The RealTime-Glo MT Cell Viability Assay is a nonlytic, homogeneous, bioluminescent method to measure cell viability in real time using a simple, plate-based method. The assay involves adding NanoLuc luciferase and a cell-permeant prosubstrate to cells in culture. Viable cells reduce the proprietary prosubstrate to generate a substrate for NanoLuc luciferase. This substrate diffuses from cells into the surrounding culture medium, where it is rapidly used by the NanoLuc Enzyme to produce a luminescent signal. The signal correlates with the number of viable cells, making the assay well suited for cytotoxicity studies.
Tox21 Assay Protocol Summary: The mixture of Hek293 cell suspension and reagents were dispensed at 600cells/6 ul/well in 1536-well tissue culture treated black solid bottom plates using a Multidrop dispenser. After the assay plates were incubated at a 37 C/5% CO2 incubator for 5 hours, 23 nL of compounds dissolved in DMSO, positive and negative controls was transferred to the assay plate by a pintool work station. The plates were incubated at 37 C for 40 hours. The luminescence intensity were measured at 0h, 8h, 16h, 24h, 32h and 40h time points using ViewLux plate reader during compound treatment.
On the technique in general: Quantitative high-throughput screening tests each substance at several concentrations.
In the case of `Cc1cccc2nccnc12`, the Potency entry is “inactive”.

With `O=C(/N=N/C(=O)OCc1ccccc1)OCc1ccccc1`, the Potency result was “inactive”.

Regarding `CC(=O)c1ccc2c(c1)Cc1ccccc1-2`, the Potency entry was “inactive”.

For the compound `Cc1ccccc1OCC(O)CO` (stereo not given), the Potency entry is “inactive”.

Consider `Cc1ccc(C=O)cc1C`, for which the Potency result was “inactive”.

As to `CC(CC=O)CCCC(C)(C)O` (stereo not given), the Potency entry is “inactive”.

In the case of `C[C@@H](O)[C@H]1C(=O)N2C(C(=O)O)=C(SCCN=CN)C[C@H]12`, the Potency result is “inactive”.

For the compound `CCOC(=O)[C@H](CCc1ccccc1)N[C@@H](C)C(=O)N1C(=O)N(C)C[C@H]1C(=O)O`, the Potency entry was “inactive”.

Consider `O=C(CS(=O)Cc1ccco1)NC/C=C\COc1cc(CN2CCCCC2)ccn1` (stereo not given), for which the Potency result was “inactive”.

In the case of `COc1ccc2c(c1OC)C(=O)O[C@@H]2[C@H]1c2c(cc3c(c2OC)OCO3)CCN1C`, the Potency entry was “inactive”.

With `Cc1cc(Cl)c(C)cc1Cl`, the Potency entry is “inactive”.

On to `Cc1c(I)c(=O)n(-c2ccccc2)n1C`, for which the Potency result is “inactive”.

Turning to `c1ccc2nccnc2c1`, the Potency result is “inactive”.

As for `COc1ccc(OC)c(Cl)c1`, the Potency entry was “inactive”.

In the case of `CCCOC(=O)C(C)O` (stereo not given), the Potency result is “inactive”.

For `CCc1ccc(C=O)cc1`, the Potency result was “inactive”.

`O=C(CCNNC(=O)c1ccncc1)NCc1ccccc1`: the Potency entry is “inactive”.

Regarding `COc1ccc(Br)c(C)c1`, the Potency result was “inactive”.

Consider `C=Cc1ccccn1`, for which the Potency result was “inactive”.

Turning to `C[C@H](N)[C@H](O)c1cccc(O)c1`, the Potency entry is “inactive”.

Regarding `CCCN1C[C@H](CSC)C[C@@H]2c3cccc4[nH]cc(c34)C[C@H]21`, the Potency entry was “inactive”.

In the case of `Oc1ccccc1-c1nnco1`, the Potency result was “inactive”.

As to `CC(C)=CCOC(=O)c1ccccc1`, the Potency result was “inactive”.

For the compound `Nc1ccc([N+](=O)[O-])c(N)c1`, the Potency result is “inactive”.

As to `O=C(O)CCSSCCC(=O)O`, the Potency result is “inactive”.

Consider `CC(=O)OC(C)OC(=O)C(C)c1ccc(-c2ccccc2)c(F)c1` (stereo not given), for which the Potency result is “inactive”.

Take `O=C(c1ccc(O)cc1)c1ccc(O)c(O)c1O`: the Potency entry is “inactive”.

For `Nc1cccc(O)c1`, the Potency result was “inactive”.

Take `CC(C)NCC(O)COc1cccc2[nH]ccc12` (stereo not given): the Potency entry was “inactive”.

Regarding `CC(=O)N[C@@H](CCC(=O)O)C(=O)O`, the Potency result is “inactive”.

With `OCCN(CCO)c1cccc(Cl)c1`, the Potency result was “inactive”.

For the compound `CN1C(C)(C)CCCC1(C)C`, the Potency entry is “inactive”.

Turning to `CCCCCCCCCC(C)=O`, the Potency result was “inactive”.

With `CC(C)OC(=O)CCCCC(=O)OC(C)C`, the Potency entry is “inactive”.

Turning to `O=C1O[C@@H]2[C@@H](O)[C@H](O)O[C@@H]2[C@H]1O`, the Potency entry was “inactive”.

Turning to `CCCCCOC(=O)CCC`, the Potency entry is “inactive”.

Consider `COc1ccc2c(c1)C(=O)N(CCc1ccc(S(=O)(=O)NC(=O)NC3CCCCC3)cc1)C(=O)C2(C)C`, for which the Potency entry is “inactive”.

Consider `O=C1CCCC(=O)O1`, for which the Potency entry was “inactive”.

With `CCCCCCOc1ccccc1C(N)=O`, the Potency entry is “inactive”.

Turning to `CC(C)N(c1ccccc1)C(C)C`, the Potency result was “inactive”.
